Experimental data: PubChem BioAssay AID1159580 (chemical genetic matrix, 2015)
“And” between values parts separate entries of the source, which are not always exact repeats. Equal entries are not always repeated. In all, about 5,500 compounds went through this assay and about 2,000 (36%) were called active. Roughly 18% stayed inconclusive and do not appear here. No stated cut-off is given here; in the data, active means normalized growth mostly below about 0.91 (no sharp cut-off); inconclusive means no clear call, values can overlap the other calls; inactive means mostly above about 0.92. The list shows a part of the results.

Assay: chemical genetic growth profiling, strain panel (AID 1159580);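 further: tested at 20 µM; growth read once vehicle control cultures reached saturation at 30 °C; 1 = growth at the plate median or of vehicle wells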
Details: S. cerevisiae deletion strains, growth OD

Measured: normalized growth

C=C(C)c1cc2cc(C(C)=O)c(O)cc2o1
active: locus YBR229C, strain ROT2, stronger effect = lower value 0.91 | locus YDL185W, strain tfp1, stronger effect = lower value 0.895 | locus YDL192W, strain arf1, stronger effect = lower value 0.893 | locus YDR101C, strain arx1, stronger effect = lower value 0.873 | locus YDR195W, strain ref2 1.2 [resistant] | locus YDR392W, strain spt3, stronger effect = lower value 0.672 | locus YER110C, stronger effect = lower value 0.894 | locus YER155C, strain BEM2 (second series), stronger effect = lower value 0.615 | locus YGL086W, strain mad1, stronger effect = lower value 0.928 | locus YGL240W, strain doc1, stronger effect = lower value 0.829 | locus YHR094C, strain hxt1, stronger effect = lower value 0.917 | locus YHR200W, strain rpn10, stronger effect = lower value 0.883 | locus YJL168C, strain set2, stronger effect = lower value 0.929
inactive: locus YAL013W, strain DEP1, stronger effect = lower value 0.948 | locus YAL021C, strain ccr4, stronger effect = lower value 0.981 | locus YAL026C, strain drs2, stronger effect = lower value 0.985 | locus YAL030W, strain snc1, stronger effect = lower value 0.974 | locus YBL061C, strain skt5, stronger effect = lower value 0.97 | locus YBR009C, strain hhf1, stronger effect = lower value 0.927 | locus YBR021W, strain FUR4, stronger effect = lower value 1.11 | locus YBR023C, strain chs3, stronger effect = lower value 0.94 | locus YBR171W, strain sec66, stronger effect = lower value 0.952 | locus YBR231C, strain swc5, stronger effect = lower value 0.961 | locus YBR279W, strain paf1, stronger effect = lower value 0.966 | locus YCL011C, strain gbp2, stronger effect = lower value 0.943 | locus YCL016C, strain dcc1, stronger effect = lower value 0.921 | locus YCL029C, strain bik1, stronger effect = lower value 0.961 | locus YCL069W, strain vba3, stronger effect = lower value 0.964 | locus YCR088W, strain abp1, stronger effect = lower value 0.965 | locus YDL005C, strain med2, stronger effect = lower value 0.991 | locus YDL035C, strain GPR1, stronger effect = lower value 0.93 | locus YDL040C, strain nat1, stronger effect = lower value 0.974 | locus YDL074C, strain BRE1, stronger effect = lower value 0.924 | locus YDL101C, strain DUN1, stronger effect = lower value 0.959 | locus YDR001C, strain nth1, stronger effect = lower value 0.972 | locus YDR069C, strain doa4, stronger effect = lower value 0.998 | locus YDR137W, strain rgp1, stronger effect = lower value 0.854 | locus YDR150W, strain NUM1, stronger effect = lower value 0.965 | locus YDR159W, strain sac3, stronger effect = lower value 0.992 | locus YDR162C, strain NBP2, stronger effect = lower value 0.926 | locus YDR297W, strain sur2, stronger effect = lower value 0.991 | locus YDR318W, strain mcm21, stronger effect = lower value 0.928 | locus YDR334W, strain swr1, stronger effect = lower value 0.983 | locus YDR335W, strain msn5, stronger effect = lower value 0.965 | locus YDR388W, stronger effect = lower value 0.947 | locus YDR502C, strain sam2, stronger effect = lower value 0.968 | locus YEL003W, strain gim4, stronger effect = lower value 0.973 | locus YEL037C, strain rad23, stronger effect = lower value 0.979 | locus YEL061C, strain CIN8 (second series), stronger effect = lower value 0.958 | locus YEL061C, strain CIN8, stronger effect = lower value 0.94 | locus YER015W, strain faa2, stronger effect = lower value 0.958 | locus YER016W, strain bim1, stronger effect = lower value 0.975 | locus YER111C, strain swi4, stronger effect = lower value 0.97 | locus YER155C, strain BEM2, stronger effect = lower value 0.967 | locus YER167W, strain BCK2, stronger effect = lower value 0.904 | locus YFR010W, strain ubp6, stronger effect = lower value 1 | locus YGL078C, strain dbp3, stronger effect = lower value 0.962 | locus YGL167C, strain pmr1, stronger effect = lower value 0.956 | locus YGL173C, strain kem1, stronger effect = lower value 0.971 | locus YGL227W, strain vid30, stronger effect = lower value 0.967 | locus YGL248W, strain PDE1, stronger effect = lower value 0.967 | locus YGL253W, strain hxk2, stronger effect = lower value 0.977 | locus YGR135W, strain pre9, stronger effect = lower value 0.971 | locus YGR252W, strain gcn5, stronger effect = lower value 0.916 | locus YHR013C, strain ard1, stronger effect = lower value 0.94 | locus YHR027C, strain rpn1, stronger effect = lower value 0.992 | locus YHR030C, strain SLT2, stronger effect = lower value 0.954 and 0.925 | locus YHR079C, strain IRE1 (second series), stronger effect = lower value 0.93 | locus YHR079C, strain IRE1, stronger effect = lower value 0.909 | locus YHR129C, strain ARP1, stronger effect = lower value 0.953 | locus YHR142W, strain chs7, stronger effect = lower value 0.907 | locus YIL066C, strain RNR3, stronger effect = lower value 0.919 | locus YIL073C, strain SPO22, stronger effect = lower value 0.899 | locus YIL125W, strain kgd1, stronger effect = lower value 0.934 | locus YIR030C, strain dcg1, stronger effect = lower value 0.929 | locus YJL092W, strain hpr5, stronger effect = lower value 0.973 | locus YJL095W, strain BCK1 (second series), stronger effect = lower value 0.974 | locus YJL095W, strain BCK1, stronger effect = lower value 0.95 and 0.932 | locus YJL115W, strain asf1, stronger effect = lower value 0.983 | locus YJL129C, strain trk1, stronger effect = lower value 0.926 | locus YJL134W, strain LCB3, stronger effect = lower value 0.951 | locus YJL154C, strain vps35, stronger effect = lower value 0.983 | locus YJL164C, strain tpk1, stronger effect = lower value 0.932 | locus YJL166W, strain qcr8, stronger effect = lower value 0.945 | locus YJL187C, strain SWE1 (second series), stronger effect = lower value 0.958
